# VDR inh: vitamin D3 receptor (human) inhibition; P11473; VDR-SRC2-3 peptide fluorescence polarization, 2 h; Potency, µM, inactives show max response, negative = inhibition, actives largely listed as inhibitors; 0.93% of 400,000 active; further: on the % scale 0 is the no-effect control and ±100 the full control effect
#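 After 23 nl compound addition and a short centrifugation, plates sat for 2 hours at ambient temperature; polarization of fluorescence then indicated loss of VDR binding to peptide SRC2-3.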
# KAT2A inh: inhibitors of human GCN5L2 histone acetyltransferase | AID 504327 | Potency, µM (top dose mostly 58.9 µM), without a hit: at the top dose activity change, negative = inhibition, actives largely listed as inhibitors | 0.21% of 390,000 active | GCN5L2 HAT assay, ThioGlo1 CoA-SH fluorescence | Q92830; further: on the % scale 0 is the no-effect control and ±100 the full control effect
# Target sequence (Q92830 whole entry, looked up): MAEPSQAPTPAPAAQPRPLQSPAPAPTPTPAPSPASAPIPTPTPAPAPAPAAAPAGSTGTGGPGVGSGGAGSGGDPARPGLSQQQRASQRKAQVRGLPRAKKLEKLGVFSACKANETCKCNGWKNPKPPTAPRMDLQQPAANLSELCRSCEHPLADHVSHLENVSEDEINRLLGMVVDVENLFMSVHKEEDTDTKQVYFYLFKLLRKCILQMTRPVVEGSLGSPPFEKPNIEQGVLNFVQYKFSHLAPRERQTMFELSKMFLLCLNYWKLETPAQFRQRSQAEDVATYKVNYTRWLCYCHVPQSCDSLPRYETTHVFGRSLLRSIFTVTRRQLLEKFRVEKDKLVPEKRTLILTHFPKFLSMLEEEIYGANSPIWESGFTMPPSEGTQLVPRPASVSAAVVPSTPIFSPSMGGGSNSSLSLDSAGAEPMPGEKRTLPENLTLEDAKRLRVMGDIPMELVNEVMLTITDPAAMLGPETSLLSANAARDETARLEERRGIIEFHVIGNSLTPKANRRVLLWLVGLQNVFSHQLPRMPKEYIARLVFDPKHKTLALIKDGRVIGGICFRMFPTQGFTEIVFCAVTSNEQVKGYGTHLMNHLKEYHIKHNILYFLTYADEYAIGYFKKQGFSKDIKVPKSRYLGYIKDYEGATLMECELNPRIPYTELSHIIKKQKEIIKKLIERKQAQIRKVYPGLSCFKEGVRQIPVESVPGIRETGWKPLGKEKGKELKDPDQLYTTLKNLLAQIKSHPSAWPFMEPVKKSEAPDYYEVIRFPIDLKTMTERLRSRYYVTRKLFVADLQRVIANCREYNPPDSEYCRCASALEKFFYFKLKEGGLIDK
#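 ThioGlo1-coupled HAT assay: 20nM GCN5L2, 70uM acetyl-CoA, 75uM H3(1-25) peptide, pH 7.5. Fluorescence read at 340/540nm at start and after 20 min at room temperature.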
# Mito fusion yeast: inhibitors of mitochondrial division or activators of mitochondrial fusion; S. cerevisiae fusion-defective mutant growth rescue, CellTiterGlo 48 h; Potency, µM (doses to about 46.1 µM), inactives show at the highest dose growth rescue (activation), hits mostly activators; 0.23% of 320,000 active; AID 485298; further: % of control where 0% means no effect; nearly all actives have a fitted effect of over 45% in size
#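 Yeast fusion mutant, YPEG (non-fermentable carbon), compound, 48 h at 37C non-permissive; CellTiterGlo added, 10 min RT, luminescence read. Rescued growth = division inhibition.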
# PKM2 activator: PKM2 (human) enzyme activation; purified PKM2, Kinase-Glo ATP luminescence, activation; response scale: 0% is enzyme alone, no compound; Potency, µM (series often up to 57.5 µM), for the others: at the highest dose activation, most hits filed as activators; 0.34% of 260,000 active; further: on the % scale 0 is the no-effect control and ±100 the full control effect; nearly all actives have a fitted effect of over 55% in size
#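 Purified hPK-M2 (>95% pure) converted ADP (0.1 mM final) to ATP with 0.5 mM PEP in 50 mM imidazole pH7.2, KCl, MgCl2, Tween 20, BSA; 1 h at room temperature. ATP detected by Kinase-Glo luminescence.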
# PLK1 PBD block: blocks phosphopeptide binding to human PLK1 polo-box domain. Plk1 PBD binding of FITC phosphopeptide, fluorescence polarization. 2.8% of 360,000 active. P53350. Potency, µM, for the others: max response, negative = inhibition, usual class: inhibitors; further: series mostly up to about 57 µM; on the % scale 0 is the no-effect control and ±100 the full control effect; nearly all actives have a fitted effect of over 65% in size
# GLS inh: blocks human kidney-isoform glutaminase activity | O94925 | GLS enzymatic activity, qHTS titration | Potency, µM (series often up to 45.5 µM), for inactives: at the highest dose activity change, negative = inhibition, actives largely listed as inhibitors | 0.21% of 410,000 active | AID 624170; further: on the % scale 0 is the no-effect control and ±100 the full control effect
#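 hKGA; 45 mM KH2PO4 pH 8.2 + 0.02% Tween-20; cpd via pin tool; 1 mM Gln soln; GluOx/HRP/Amplex Red; RT 30 min; fluor. t0 & final.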
# The depositor's hits bear a star; u = inconclusive; x = no result given; ! = repeats disagree; [ ] = remark or other dose. Most compounds without a hit are left out; they make up all but 3.4% or so of the library. The call rests on the fitted dose curve; in most records, active means well fitted curve in the direction sought with a large enough effect; inconclusive means small, poorly fitted or top-dose-only effect, or another doubt; inactive means no such curve, though single readings can be large; an effect the other way counts as inactive or inconclusive. Potency means the concentration at half of the fitted maximal effect.
SMILES,VDR inh,KAT2A inh,Mito fusion yeast,PKM2 activator,PLK1 PBD block,GLS inh
COc1ccc2c(c1)O[C@@H](c1cccc(C(F)(F)F)c1)[C@H](OC(=O)Nc1cc(OC)c(OC)c(OC)c1)C2=O,3.9%,x,x,x,x,x
NC(=S)N=Nc1c(O)cc(O)c2[nH]c(=O)ccc12,u,x,x,x,7.52µM*,u
CC(=O)Nc1ccc(NC2=C/C(=N/S(=O)(=O)c3cccs3)c3ccccc3C2=O)cc1,-11.1%,-4.1%,11.3%,-33.1%,-9.7%,0.7%
C[C@]12CCC(=O)C=C1CC[C@@H]1[C@H]2[C@@H](O)C[C@@]2(C)[C@H]1CC[C@]2(O)C(=O)CO,-1.0%,-12.9%,x,x,x,-11.3%
Cc1ccc(-c2c(C3C4C=CCCC4(C)C(=O)N3Cc3ccccc3)ccc3ccccc23)cc1 (stereo unspecified),-11.4%,x,x,x,x,x
Cc1oc2cc3oc(=O)c(CCC(=O)NCc4ccccn4)c(C)c3cc2c1C,-12.1%,-6.0%,8.5%,0.2%,-4.0%,3.5%
O=S(=O)(c1ccccc1)N1N=C(c2cccs2)CC1c1cccc(O)c1 (stereo unspecified),3.4%,-12.2%,0.7%,15.8%,-1.4%,13.3%
Nn1cc(-c2ccccc2)nc1SCC(=O)NCC1CCCO1 (stereo unspecified),-2.2%,0.4%,6.7%,-0.1%,-2.9%,7.5%
CC1Cc2ccccc2N1C(=O)CSC1=NCCS1 (stereo unspecified),70.8µM*,-2.8%,1.6%,-1.9%,u,-0.1%
CC(=O)N/N=C(\C)c1cccc(C(F)(F)F)c1,9.0%,-1.4%,0.8%,-0.9%,2.9%,0.0%
O=C(OCn1ncc(Cl)c(Cl)c1=O)c1ccc(C(F)(F)F)cc1,20µM*,-5.1%,-18.1%,0.4%,-20.6%,-7.4%
CCOC(=O)c1c(NC(=O)c2cc(Cl)ccc2Cl)sc2c1CCCC2,-29.2%,2.3%,x,x,x,11.6%
COCCCn1c(C(=O)Nc2ccc3c(c2)OCO3)cc2c(=O)n3ccccc3nc21,u,-6.9%,0.8%,x,2.99µM*,u
O=[N+]([O-])c1ccccc1S(=O)(=O)Oc1ccc(C(=S)N2CCOCC2)cc1,-1.3%,-4.0%,3.1%,1.1%,5.32µM*,-3.7%
COc1ccc(C(=S)N2CCOCC2)cc1OC(=O)c1ccccc1Cl,-21.0%,-10.8%,2.4%,-7.4%,18.9µM*,11.6%
CCC(Cn1nnc2ccccc2c1=O)NC(=O)Nc1ccccc1Cl (stereo unspecified),-3.5%,-11.2%,x,x,x,-25.2%
C#C[C@]1(O)CC[C@@H]2[C@H]3CCC4=CCCC[C@@H]4[C@@H]3CC[C@@]21C,-0.9%,-11.7%[21.4 µM],x,x,x,-30.7%[20 µM]
COc1ccccc1OCCCOc1cccc(/C=C2\SC(=O)NC2=O)c1,u,u,3.8%,-4.9%,21.2µM*,u
Cc1ccc(-c2nc(-c3nccc4ccccc34)oc2-c2ccccc2)cc1,-9.0%,u,-0.9%,-0.8%,-24.6%,-3.4%
CCC(CC)c1nnc(NC(=O)CN2C(=O)c3ccccc3C2=O)s1,5.1%,16.7%,-1.0%,-1.4%,-18.0%,-14.0%
Cc1ccc(C)c(S(=O)(=O)Nc2ccc(C(N)=O)cc2)c1,12.8%,2.2%,5.5%,14.4%,-11.7%,0.0%
COc1ccccc1C(=O)NCCNC(=O)c1ccco1,4.4%,0.6%,-3.4%,4.3%,26.7µM*,27.3%
S=c1[nH]cnc2sc(Nc3ccccc3)nc12,70.8µM*,-1.2%,7.8%,-1.3%,-27.8%,-2.8%
Cc1ccc(N(CC(=O)NC2CCCCC2)C(=O)c2ccc(C)s2)cc1,-7.5%,3.98µM*,6.5%,1.0%,-12.9%,0.4%
COc1cc(C=NNc2ccc(S(=O)(=O)Nc3ccccc3C(=O)O)cc2[N+](=O)[O-])ccc1O,u,u,x,x,u,-10.0%
Cc1cc(C)c(S(=O)(=O)N2CCN(C(=O)CCn3nc(C)c(C)c3C)CC2)c(C)c1,-12.8%,-5.2%,-1.9%,14.1µM*,-9.0%,-9.2%

# Screens as filed in PubChem BioAssay.
